For some assays here: Entries with a potency or affinity are not part of this list.
Columns and labels:
Set-up in all cases: scale not given: direction of the effect not stated beside the values
[1] = target: Protein translocase subunit SecA (Escherichia coli (strain K12)) (UniProt P10408); experiment: Assay to Identify E. coli SecA ATPase Inhibitors; format: functional; conditions: 30 µM
[2] = target: T1, Ubiquitin-activating enzyme e1, putative (Leishmania donovani (strain BPK282A1)) (UniProt E9BSI1); experiment: Leishmania donovani Ubiquitin Activating Enzyme (LdE1); format: functional; conditions: 30 µM
T1 sequence (whole entry): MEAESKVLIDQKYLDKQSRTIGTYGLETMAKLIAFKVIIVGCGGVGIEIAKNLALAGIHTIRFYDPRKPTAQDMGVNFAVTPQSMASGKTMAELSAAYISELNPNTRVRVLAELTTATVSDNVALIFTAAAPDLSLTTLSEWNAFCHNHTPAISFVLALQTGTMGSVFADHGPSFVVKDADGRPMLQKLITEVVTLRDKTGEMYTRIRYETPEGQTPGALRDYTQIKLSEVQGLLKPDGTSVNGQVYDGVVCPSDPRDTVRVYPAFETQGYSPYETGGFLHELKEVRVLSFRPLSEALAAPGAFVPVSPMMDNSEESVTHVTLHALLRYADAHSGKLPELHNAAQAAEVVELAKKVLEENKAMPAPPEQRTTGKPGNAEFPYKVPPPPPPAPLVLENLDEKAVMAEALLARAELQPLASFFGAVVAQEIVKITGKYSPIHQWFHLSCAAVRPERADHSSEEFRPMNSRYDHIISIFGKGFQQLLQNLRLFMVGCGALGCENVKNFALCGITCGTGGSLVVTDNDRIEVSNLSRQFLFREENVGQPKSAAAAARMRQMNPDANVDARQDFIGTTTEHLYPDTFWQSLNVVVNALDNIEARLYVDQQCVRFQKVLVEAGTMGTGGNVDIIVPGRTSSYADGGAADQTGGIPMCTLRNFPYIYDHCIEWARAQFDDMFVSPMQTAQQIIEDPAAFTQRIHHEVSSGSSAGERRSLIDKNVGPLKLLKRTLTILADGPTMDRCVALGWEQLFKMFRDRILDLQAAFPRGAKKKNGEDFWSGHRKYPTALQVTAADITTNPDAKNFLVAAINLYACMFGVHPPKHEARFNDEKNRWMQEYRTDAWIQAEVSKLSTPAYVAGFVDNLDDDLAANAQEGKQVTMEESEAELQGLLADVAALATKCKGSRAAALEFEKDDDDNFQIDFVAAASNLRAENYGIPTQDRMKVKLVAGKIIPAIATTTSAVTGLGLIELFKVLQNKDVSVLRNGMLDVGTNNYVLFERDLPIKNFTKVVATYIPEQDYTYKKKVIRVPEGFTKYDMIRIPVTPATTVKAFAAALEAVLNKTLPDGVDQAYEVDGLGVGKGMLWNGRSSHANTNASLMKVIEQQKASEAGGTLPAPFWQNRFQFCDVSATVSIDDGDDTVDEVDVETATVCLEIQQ

[3] = target: AMP-activated protein kinase, AMPK (Homo sapiens) (UniProt P54646+O43741+P54619+Q9UGJ0+Q9Y478+Q13131+Q9UGI9); experiment: AMP-dependent Kinase enzyme assay. An in vitro enzyme assay that detects ADP turnover that is directly proportional to AMPK activity. This uses naive AMPK that is activated during the assay with MK-8722; format: functional; conditions: 30 µM
[4] = target: Sialic acid-binding Ig-like lectin 9 (Homo sapiens) (UniProt Q9Y336); experiment: Hs-Siglec9 ALPHAscreen SOP 20170721; conditions: 10 µM
Trypanosoma cruzi = experiment: Trypanosoma cruzi phosphomannomutase and mannose-1-phosphate guanylyltransferase assay; format: functional; conditions: 10 µM
[5] = target: T2, Arginase-2, mitochondrial (Homo sapiens) (UniProt P78540); experiment: in vitro enzyme assay to detect the production of urea directly proportional to the activity of Arginase II; format: functional; conditions: 33.3 µM; also: in the data most compounds retested in dose-response had high values
T2 sequence (whole entry): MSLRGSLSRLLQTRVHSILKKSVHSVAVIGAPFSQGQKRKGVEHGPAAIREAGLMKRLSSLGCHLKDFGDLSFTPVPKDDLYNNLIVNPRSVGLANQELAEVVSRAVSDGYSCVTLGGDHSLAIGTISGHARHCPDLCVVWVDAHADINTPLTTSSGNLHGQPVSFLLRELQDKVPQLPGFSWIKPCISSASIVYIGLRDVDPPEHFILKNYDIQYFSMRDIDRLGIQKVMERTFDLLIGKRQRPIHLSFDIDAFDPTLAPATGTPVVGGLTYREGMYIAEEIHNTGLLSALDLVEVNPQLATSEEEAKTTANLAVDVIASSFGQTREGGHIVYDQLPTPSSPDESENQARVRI

[6] = target: T3, Proteasome subunit beta (Trypanosoma cruzi) (UniProt O96673); experiment: Trypanosoma cruzi proteasome chymotrypsin-like activity (TcProtChymo) assay.; also: in the data most compounds retested in dose-response had high values; format: functional; conditions: 9.37 µM
T3 sequence (whole entry): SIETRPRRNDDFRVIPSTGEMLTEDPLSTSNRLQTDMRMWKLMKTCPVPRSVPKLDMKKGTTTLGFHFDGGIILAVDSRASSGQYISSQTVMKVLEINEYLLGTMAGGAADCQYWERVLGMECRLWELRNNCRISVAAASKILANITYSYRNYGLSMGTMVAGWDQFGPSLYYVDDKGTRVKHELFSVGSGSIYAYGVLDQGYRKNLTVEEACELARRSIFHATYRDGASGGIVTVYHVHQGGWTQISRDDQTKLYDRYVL

Homo sapiens = species: Homo sapiens; experiment: To identify inhibition of the IFN signalling (Jak-Stat) pathway via expression of an eGFP reporter gene under the control of an IFN-stimulated response element (ISRE) containing MxA promoter.; format: functional; conditions: 30 µM
[7] = target: T4, Tyrosyl-tRNA synthetase, putative (Trypanosoma cruzi (strain CL Brener)) (UniProt Q4DSP6); experiment: Trypanosoma cruzi tyrosyl tRNA synthetase (TcYRS) _High Tyrosine SOP; format: functional; conditions: 30 µM; also: in the data most compounds retested in dose-response had high values
T4 sequence (whole entry): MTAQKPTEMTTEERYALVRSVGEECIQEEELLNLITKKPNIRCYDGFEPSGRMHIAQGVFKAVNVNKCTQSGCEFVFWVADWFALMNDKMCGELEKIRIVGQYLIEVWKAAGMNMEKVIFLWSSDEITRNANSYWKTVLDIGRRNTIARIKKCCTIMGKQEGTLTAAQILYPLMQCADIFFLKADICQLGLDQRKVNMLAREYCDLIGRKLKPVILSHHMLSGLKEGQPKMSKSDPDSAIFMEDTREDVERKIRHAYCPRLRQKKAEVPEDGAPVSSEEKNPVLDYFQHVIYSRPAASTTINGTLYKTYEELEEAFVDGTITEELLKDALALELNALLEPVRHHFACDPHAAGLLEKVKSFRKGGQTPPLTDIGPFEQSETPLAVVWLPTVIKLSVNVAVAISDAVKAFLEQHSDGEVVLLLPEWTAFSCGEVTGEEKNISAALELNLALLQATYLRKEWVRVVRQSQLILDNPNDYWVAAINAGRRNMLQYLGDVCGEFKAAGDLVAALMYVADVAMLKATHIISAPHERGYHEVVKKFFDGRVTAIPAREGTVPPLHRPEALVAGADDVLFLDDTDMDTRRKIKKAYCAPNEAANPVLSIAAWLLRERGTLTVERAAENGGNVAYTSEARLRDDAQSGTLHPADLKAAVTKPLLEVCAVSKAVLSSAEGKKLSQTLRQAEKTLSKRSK

[8] = target: T4, Tyrosyl-tRNA synthetase, putative (Trypanosoma cruzi (strain CL Brener)); experiment: Trypanosoma cruzi tyrosyl tRNA synthetase (TcYRS) SOP; format: functional; conditions: 30 µM
[9] = target: Chromo domain-containing protein 1 (Saccharomyces cerevisiae (strain ATCC 204508 / S288c) (Baker's yeast)) (UniProt P32657); experiment: ScCHD-1 Enzyme Inhibition Assay; format: functional; conditions: 30 µM; also: in the data most compounds retested in dose-response had high values
Chromo domain-containing protein 1 (Saccharomyces cerevisiae (strain ATCC 204508 / S288c) (Baker's yeast)), sequence (P32657 whole entry, the tested form may be a part): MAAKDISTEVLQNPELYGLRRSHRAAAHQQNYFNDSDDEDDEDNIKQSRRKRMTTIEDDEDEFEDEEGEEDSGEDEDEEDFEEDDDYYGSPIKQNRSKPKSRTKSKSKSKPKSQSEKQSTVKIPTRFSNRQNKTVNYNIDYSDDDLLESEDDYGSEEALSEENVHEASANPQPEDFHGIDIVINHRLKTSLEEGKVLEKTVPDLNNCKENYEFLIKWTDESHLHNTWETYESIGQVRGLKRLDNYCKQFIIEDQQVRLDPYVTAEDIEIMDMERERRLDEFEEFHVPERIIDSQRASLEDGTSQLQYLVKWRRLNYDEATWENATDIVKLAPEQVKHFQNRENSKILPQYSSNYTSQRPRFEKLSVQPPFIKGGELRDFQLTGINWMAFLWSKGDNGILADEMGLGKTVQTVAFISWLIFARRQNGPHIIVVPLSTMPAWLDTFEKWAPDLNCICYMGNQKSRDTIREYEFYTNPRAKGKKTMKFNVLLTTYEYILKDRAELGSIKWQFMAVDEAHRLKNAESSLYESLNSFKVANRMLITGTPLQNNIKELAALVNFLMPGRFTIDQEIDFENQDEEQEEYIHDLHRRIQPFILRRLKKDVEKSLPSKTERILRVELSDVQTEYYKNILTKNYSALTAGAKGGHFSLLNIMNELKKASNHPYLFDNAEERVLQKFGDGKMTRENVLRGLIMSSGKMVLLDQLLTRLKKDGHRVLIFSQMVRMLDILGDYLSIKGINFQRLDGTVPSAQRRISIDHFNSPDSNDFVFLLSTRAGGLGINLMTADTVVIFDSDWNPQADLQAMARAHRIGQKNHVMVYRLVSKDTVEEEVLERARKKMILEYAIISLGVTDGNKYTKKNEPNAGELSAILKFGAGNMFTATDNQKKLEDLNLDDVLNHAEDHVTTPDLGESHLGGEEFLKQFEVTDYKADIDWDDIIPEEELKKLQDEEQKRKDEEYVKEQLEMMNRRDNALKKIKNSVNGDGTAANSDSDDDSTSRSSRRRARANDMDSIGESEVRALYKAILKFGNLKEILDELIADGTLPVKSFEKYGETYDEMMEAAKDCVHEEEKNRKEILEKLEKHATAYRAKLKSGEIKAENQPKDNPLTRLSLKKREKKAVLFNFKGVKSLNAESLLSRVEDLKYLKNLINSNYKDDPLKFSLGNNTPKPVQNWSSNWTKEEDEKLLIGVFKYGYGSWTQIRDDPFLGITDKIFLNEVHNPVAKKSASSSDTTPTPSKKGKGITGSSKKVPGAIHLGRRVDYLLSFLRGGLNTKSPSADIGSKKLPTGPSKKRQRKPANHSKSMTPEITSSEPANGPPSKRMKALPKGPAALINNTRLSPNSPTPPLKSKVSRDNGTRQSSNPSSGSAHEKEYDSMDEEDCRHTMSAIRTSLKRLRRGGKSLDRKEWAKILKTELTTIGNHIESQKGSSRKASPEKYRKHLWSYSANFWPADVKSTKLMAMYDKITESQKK

Protein translocase subunit SecA (Escherichia coli (strain K12)), sequence (P10408 whole entry): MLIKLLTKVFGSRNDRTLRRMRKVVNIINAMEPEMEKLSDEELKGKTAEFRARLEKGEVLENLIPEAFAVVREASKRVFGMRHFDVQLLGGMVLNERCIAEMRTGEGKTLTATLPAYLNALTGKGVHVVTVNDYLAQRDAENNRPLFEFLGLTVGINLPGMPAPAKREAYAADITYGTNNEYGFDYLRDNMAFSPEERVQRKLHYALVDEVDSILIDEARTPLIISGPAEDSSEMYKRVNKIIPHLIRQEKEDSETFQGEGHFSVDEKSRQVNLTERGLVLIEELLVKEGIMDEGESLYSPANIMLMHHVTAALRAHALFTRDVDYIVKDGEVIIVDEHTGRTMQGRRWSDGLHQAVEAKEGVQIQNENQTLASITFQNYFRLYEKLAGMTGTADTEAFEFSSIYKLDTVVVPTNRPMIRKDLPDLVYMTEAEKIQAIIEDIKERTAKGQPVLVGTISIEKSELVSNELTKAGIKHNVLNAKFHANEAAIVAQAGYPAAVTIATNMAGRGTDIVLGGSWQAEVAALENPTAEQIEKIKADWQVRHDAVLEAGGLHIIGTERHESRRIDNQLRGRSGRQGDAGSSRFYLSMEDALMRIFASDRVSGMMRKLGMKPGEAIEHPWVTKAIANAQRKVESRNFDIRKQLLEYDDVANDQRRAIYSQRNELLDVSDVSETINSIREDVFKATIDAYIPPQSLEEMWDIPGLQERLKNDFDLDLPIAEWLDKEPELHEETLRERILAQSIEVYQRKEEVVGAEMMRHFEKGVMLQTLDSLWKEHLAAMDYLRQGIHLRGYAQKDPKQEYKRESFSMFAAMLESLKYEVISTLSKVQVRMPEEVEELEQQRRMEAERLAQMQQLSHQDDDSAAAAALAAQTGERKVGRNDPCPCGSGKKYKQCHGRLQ
Sialic acid-binding Ig-like lectin 9 (Homo sapiens), sequence (Q9Y336 whole entry): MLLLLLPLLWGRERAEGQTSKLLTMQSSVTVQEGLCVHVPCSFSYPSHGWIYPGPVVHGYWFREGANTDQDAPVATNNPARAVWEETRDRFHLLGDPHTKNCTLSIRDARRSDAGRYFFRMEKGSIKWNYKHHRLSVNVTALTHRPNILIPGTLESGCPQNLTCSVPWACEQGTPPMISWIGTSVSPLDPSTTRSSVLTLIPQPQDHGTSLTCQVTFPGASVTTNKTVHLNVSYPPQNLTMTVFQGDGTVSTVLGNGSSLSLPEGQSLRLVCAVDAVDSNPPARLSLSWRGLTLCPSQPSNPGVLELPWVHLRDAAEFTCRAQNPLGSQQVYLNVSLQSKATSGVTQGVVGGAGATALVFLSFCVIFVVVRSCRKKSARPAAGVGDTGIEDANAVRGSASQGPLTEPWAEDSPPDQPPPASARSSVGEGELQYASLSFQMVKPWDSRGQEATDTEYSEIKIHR

| SMILES | Percent Effect [1] [%] | Percent Effect [2] [%] | Percent Effect [3] [%] | Percent Effect [4] [%] | Percent Effect (Trypanosoma cruzi) [%] | Percent Effect [5] [%] | Percent Effect [6] [%] | Percent Effect (Homo sapiens) [%] | Percent Effect [7] [%] | Percent Effect [8] [%] | Percent Effect [9] [%] |
| --- | --- | --- | --- | --- | --- | --- | --- | --- | --- | --- | --- |
| O=C(CCn1ccc2cc(Br)ccc21)NCc1ccc(C(=O)O)cc1 | -5.12 | 2.63 | 11.6 | 0.438 | -3.02 | -3.55 | 16.2 | 10.9 | -6.38 | -10.4 | -1.59 |
| CS(=O)(=O)N[C@@H]1CCO[C@]2(CCN(C(=O)c3cnccn3)C2)C1 | -3.71 | 10.8 | 1.74 | -2.86 | 1.07 | 0.955 | 22.7 | 5.57 | 7.57 | 17.9 | 2.48 |
| CCOc1ccc(NC(=O)c2cnc(N3CCCC3)nc2C)cc1 | -4.12 | 5.2 | -3.01 | -0.674 | 1.48 | 3.23 | 5.22 | 11.8 | 4.23 | 16.7 | -8.66 |
| O=C(c1cc(Cl)c2c(c1)OCO2)N1CCN(c2ccccn2)CC1 | -2.8 | 5.48 | -6.15 | 5.68 | 1.37 | 3.64 | 16.1 | 14.1 | 7.53 | 15 | -12.5 |
| O=C(Cn1cc(I)cn1)N1CCCC1 | 0.0934 | -1.33 | -2.19 | 10.5 | 2.55 | -2.64 | 7.02 | 20.5 | 5.29 | 5.13 | -2.75 |
| O=C(c1csc(-c2cccs2)n1)N1CCCC1Cn1cccn1 (stereo not given) | -3.61 | 10.5 | -6.24 | 3.2 | -3.83 | 1.08 | -4.99 | -2.06 | 3.45 | 6.17 | 0.105 |
| O=C(c1ccc[nH]1)N1CCN(CC2CCOc3ccccc3C2)CC1 (stereo not given) | -7.81 | 1.39 | -3.67 | 14.8 | 1.07 | -1.77 | 4.04 | -2.27 | 3.16 | -7.69 | -1 |
| Cc1nn(C)c(C)c1C1CCCN1Cc1noc(C2CC2)n1 (stereo not given) | 2 | 15.8 | -5.38 | -11.5 | -8.87 | 3.96 | 15.5 | 8.86 | 8.37 | 6.17 | -6.57 |
| Cc1nc(C)n(CC2CN(Cc3cccc(C(N)=O)c3)CCO2)n1 (stereo not given) | -1.88 | -5.41 | 5.74 | -4.05 | -4.69 | 0 | 9.72 | -7.92 | 5.94 | 6.1 | 7.72 |
| CC(=O)N1CCC(c2ccnc(Nc3cncnc3)n2)C1 (stereo not given) | -2.09 | 13.3 | 12.8 | -1.51 | -0.394 | 0.699 | -0.793 | 8.94 | 7.45 | 14.1 | -3.42 |

— ChEMBL document CHEMBL3988442, “University of Dundee, Small-Polar-MMV Screening Library” (2021)
